For 9 molecules, growth results are on record in PubChem BioAssay (NCI).

Some test systems named below: RPMI-8226 leukemia; OVCAR-8 ovarian; OVCAR-5 ovarian; OVCAR-4 ovarian; SK-OV-3 ovarian; IGROV1 ovarian; HS 578T breast; NCI/ADR-RES ovarian; T-47D breast; BT-549 breast; MDA-MB-435 melanoma; SW-620 colon; MCF7 breast; HCT-116 colon; HCC-2998 colon; KM12 colon.
Common to all, as to assay: NCI-60 one-dose screen, 48 h (100 = growth as untreated, 0 = no growth, -100 = all killed)
What all share (conditions): 10 µM unless noted

Molecules are shown by their SMILES. This is part of a sample that, as a whole, favours compounds with a hit. Of some 83,000 tested, about 20% had one in any assay.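 Single-concentration screen, 48 h exposure, 96-well plates. Endpoint: percent growth. Below 10 = active.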 Values without a mark were called inactive. Activity calls are given as the source filed them.

As to `COc1ccc([C@H]2[C@H](O)C(=O)N2c2cc(OC)c(OC)c(OC)c2)cc1Cl`, the growth with RPMI-8226 leukemia is 19%; with OVCAR-8 ovarian, -12.7% (active); in the assay on OVCAR-5 ovarian it was 30.3%; with OVCAR-4 ovarian, 74.4%; in the assay with SK-OV-3 ovarian it was 27.3%; in the assay with IGROV1 ovarian it was 22.8%. Besides, the growth is 13.6% in the assay with HS 578T breast; -10.6% (active) in the assay on NCI/ADR-RES ovarian; 69.9% in the assay on T-47D breast; 1.85% (active) in the assay on BT-549 breast; -0.621% (active) in the assay with MDA-MB-435 melanoma; 17.8% in the assay on SW-620 colon. For the same molecule, the growth is 9.61% (active) in the assay on MCF7 breast, 2.62% (active) in the assay with HCT-116 colon, 13.8% in the assay with HCC-2998 colon and 11.3% in the assay on KM12 colon.
With `COc1ccc(-c2cc(-c3cccc4ccccc34)n3c(n2)nc2ccccc23)cc1`, the growth in the assay on RPMI-8226 leukemia was 32.7%; in the assay with OVCAR-8 ovarian, 42.1%; in the assay on OVCAR-5 ovarian it was 81.1%; with OVCAR-4 ovarian it was 64.8%; with SK-OV-3 ovarian it was 58.4%; in the assay with IGROV1 ovarian, 48.7%. The growth was 55% in the assay with HS 578T breast; 54.2% in the assay on NCI/ADR-RES ovarian; 24.2% in the assay on T-47D breast; 69.9% in the assay with BT-549 breast; 53.4% in the assay on MDA-MB-435 melanoma; 40.6% in the assay on SW-620 colon. Further, the growth was 19.6% in the assay on MCF7 breast, 37.9% with HCT-116 colon, 88.3% with HCC-2998 colon and 62.4% with KM12 colon.
Take `COc1cc2c3c(n(CCCNCC4CC4)c(=O)c2cc1OC)-c1cc2c(cc1C3=O)OCO2`: the growth in the assay on RPMI-8226 leukemia was -42.8% (active); in the assay on OVCAR-8 ovarian, -60.5% (active); with OVCAR-5 ovarian, -66.8% (active); in the assay on OVCAR-4 ovarian, 1.27% (active); with SK-OV-3 ovarian, 8.75% (active); in the assay on IGROV1 ovarian, 56%. For the same molecule, the growth in the assay on HS 578T breast is 95.3%; in the assay on NCI/ADR-RES ovarian, -13.6% (active); with T-47D breast, 50.6%; with BT-549 breast, 66.1%; in the assay on MDA-MB-435 melanoma, 65%; in the assay on SW-620 colon, -20.1% (active). The growth was -77.4% (active) in the assay with MCF7 breast, -85.1% (active) with HCT-116 colon, 69.1% with HCC-2998 colon and 65.1% in the assay with KM12 colon.
As for `O=C1c2c(c3c4cc(O)ccc4oc3c3[nH]c4ccccc4c23)C(=O)N1O`, the growth was 4.71% (active) in the assay on RPMI-8226 leukemia; 12.1% in the assay with OVCAR-8 ovarian; 72.5% with OVCAR-5 ovarian; 22% with OVCAR-4 ovarian; -17% (active) in the assay on SK-OV-3 ovarian; 0.286% (active) in the assay with IGROV1 ovarian. For the same molecule, the growth in the assay with HS 578T breast was -8.67% (active); in the assay with NCI/ADR-RES ovarian it was 40.7%; in the assay on T-47D breast, -17% (active); in the assay on BT-549 breast, -9.43% (active); in the assay with MDA-MB-435 melanoma, -13.8% (active); in the assay with SW-620 colon, 4.5% (active). The growth is 6.15% (active) in the assay on MCF7 breast, -45.8% (active) in the assay on HCT-116 colon, 34.6% in the assay on HCC-2998 colon and -17.2% (active) in the assay on KM12 colon.
`COc1ccc2c(c1)oc1c3[nH]c4ccccc4c3c3c(c21)C(=O)N(O)C3=O`: the growth was 28% with RPMI-8226 leukemia; 48.4% with OVCAR-8 ovarian; 110% in the assay on OVCAR-5 ovarian; 77.9% in the assay on OVCAR-4 ovarian; 39.1% in the assay on SK-OV-3 ovarian; 41.2% in the assay with IGROV1 ovarian. The growth is 77.9% in the assay on HS 578T breast; 59.6% with NCI/ADR-RES ovarian; 10.8% in the assay on T-47D breast; 40.9% in the assay on BT-549 breast; 53.2% in the assay on MDA-MB-435 melanoma; 34.3% in the assay with SW-620 colon. Besides, the growth in the assay with MCF7 breast is 15.7%; in the assay on HCT-116 colon it was 21.5%; in the assay on HCC-2998 colon, 84.7%; in the assay on KM12 colon, 48%.
`COc1ccc(NC(=O)Cn2cc(CN3C(=O)c4ccc([N+](=O)[O-])cc4C3=O)nn2)cc1`: the growth is 102% with RPMI-8226 leukemia; 94.2% with OVCAR-8 ovarian; 115% in the assay on OVCAR-5 ovarian; 112% in the assay with OVCAR-4 ovarian; 93.2% with SK-OV-3 ovarian; 107% in the assay with IGROV1 ovarian. Besides, the growth is 106% with HS 578T breast; 100% with NCI/ADR-RES ovarian; 95.5% with T-47D breast; 111% in the assay with BT-549 breast; 110% in the assay with MDA-MB-435 melanoma; 97.5% with SW-620 colon. Moreover, the growth was 91.3% in the assay with MCF7 breast, 109% in the assay on HCT-116 colon, 102% with HCC-2998 colon and 106% in the assay with KM12 colon.
For `COc1cc2c3c(n(CCCN4CCCCC4)c(=O)c2cc1OC)-c1cc2c(cc1C3=O)OCO2`, the growth with RPMI-8226 leukemia was -47.3% (active); in the assay on OVCAR-8 ovarian, -63.6% (active); in the assay on OVCAR-5 ovarian, -96.1% (active); in the assay on OVCAR-4 ovarian, -74.1% (active); in the assay on SK-OV-3 ovarian, 46%; in the assay on IGROV1 ovarian it was -68.7% (active). The growth in the assay on HS 578T breast was -51.2% (active); in the assay with NCI/ADR-RES ovarian, -62% (active); with T-47D breast it was -64.6% (active); in the assay with BT-549 breast, -59.7% (active); with MDA-MB-435 melanoma, -81.4% (active); with SW-620 colon, -92.5% (active). Moreover, the growth with MCF7 breast was -75.5% (active); with HCT-116 colon it was -71.9% (active); with HCC-2998 colon, -86.8% (active); in the assay on KM12 colon, -85.4% (active).
With `COc1cc2c3c(n(CCCNC4CCC4)c(=O)c2cc1OC)-c1cc2c(cc1C3=O)OCO2`, the growth is -39.1% (active) in the assay with RPMI-8226 leukemia; -49.8% (active) in the assay on OVCAR-8 ovarian; -72.4% (active) in the assay on OVCAR-5 ovarian; -57.9% (active) in the assay on OVCAR-4 ovarian; 23.4% in the assay on SK-OV-3 ovarian; -53.3% (active) in the assay on IGROV1 ovarian. The growth with HS 578T breast was 84.1%; in the assay on NCI/ADR-RES ovarian, -32.4% (active); with T-47D breast, 53.5%; in the assay with BT-549 breast it was 76%; with MDA-MB-435 melanoma, -65.7% (active); in the assay on SW-620 colon, -15.4% (active). Also, the growth with MCF7 breast was -71.5% (active); in the assay on HCT-116 colon it was -48.4% (active); in the assay on HCC-2998 colon it was -89.3% (active); with KM12 colon it was 38.7%.
As for `COC(=O)c1nc(-c2ccc(C)cc2)oc1S(=O)(=O)N1CCN(c2oc(-c3ccccc3)nc2C#N)CC1`, the growth with RPMI-8226 leukemia is 97.7%; with OVCAR-8 ovarian, 102%; with OVCAR-5 ovarian, 108%; in the assay with OVCAR-4 ovarian it was 106%; with SK-OV-3 ovarian, 119%; in the assay with IGROV1 ovarian it was 106%. For the same molecule, the growth in the assay with HS 578T breast is 108%; in the assay on NCI/ADR-RES ovarian, 103%; in the assay on T-47D breast, 111%; with BT-549 breast it was 99.7%; in the assay with MDA-MB-435 melanoma, 102%; in the assay on SW-620 colon it was 99.5%. The growth is 80.6% in the assay with MCF7 breast, 92.8% with HCT-116 colon, 113% with HCC-2998 colon and 101% in the assay with KM12 colon.
